In PubChem BioAssay AID1851 (National Center for Advancing Translational Sciences (NCATS), 2009):
Several values for one entry are separate records, joined by “and”; a condition that tells them apart may be missing. Equal entries are not always repeated. Screen size: about 16,000 compounds; about 2,600 (16%) were called active. About 20% were inconclusive and are not listed. Calls come from the whole dose curve; as a rule, active = well fitted curve in the direction sought with a large enough effect; inconclusive = small, poorly fitted or top-dose-only effect, or effect the other way; inactive = no such curve, though single readings can be large or run the other way. These entries were drawn from the full list.

Molecular target: Cytochrome P450 2D6 (Homo sapiens) (UniProt P10635)
Assay: Cytochrome panel assay with activity outcomes
Details: recombinant CYP, pro-luciferin dealkylation, luminescence, p450-cyp2d6; series mostly up to 57.1 µM
% is set by controls: 0 for no effect and ±100 for the full control effect.

Chain of Cytochrome P450 2D6 (Homo sapiens) (P10635 whole entry, looked up): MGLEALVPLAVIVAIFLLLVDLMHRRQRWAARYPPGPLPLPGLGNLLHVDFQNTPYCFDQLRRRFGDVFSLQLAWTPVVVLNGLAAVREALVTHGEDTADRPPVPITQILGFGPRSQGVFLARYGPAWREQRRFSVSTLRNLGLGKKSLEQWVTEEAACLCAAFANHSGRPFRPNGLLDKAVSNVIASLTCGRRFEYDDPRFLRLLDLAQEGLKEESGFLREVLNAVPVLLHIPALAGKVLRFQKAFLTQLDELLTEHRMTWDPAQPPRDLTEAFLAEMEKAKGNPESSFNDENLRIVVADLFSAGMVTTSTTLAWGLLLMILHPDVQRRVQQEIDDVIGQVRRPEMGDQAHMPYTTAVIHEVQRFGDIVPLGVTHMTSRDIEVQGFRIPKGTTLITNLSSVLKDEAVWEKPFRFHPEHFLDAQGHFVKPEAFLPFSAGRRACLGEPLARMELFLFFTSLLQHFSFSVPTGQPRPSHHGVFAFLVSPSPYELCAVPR

SMILES	AC50	activity, negative = inhibition
NS(=O)(=O)c1ccc(N=Nc2ccc[nH]c2=O)cc1		-6.28% [at 11.4 µM] (inactive)
CN(C)Cc1ccccc1-c1nc(N(C)C)c2ccccc2n1	2.51 µM (active)	
CCCc1nn2c(=O)c(C(c3ccc(C)cc3)c3c(O)nc4sc(CCC)nn4c3=O)c(O)nc2s1	inactive	
Cc1ccccc1-c1ccc2ncnc(N3CCNCC3)c2c1	inactive	
CC(C)(Oc1ccc(Cl)cc1)C(=O)Nc1ccncc1	0.0316 µM (active)	
CCC(C)(C(=O)NC1CCCC1)N(C(=O)c1ccccn1)c1ccccc1 (stereo not given)	inactive	
Cc1ccc(C)c(NC(=O)NCc2ccc(Cl)cc2)c1	3.98 µM (active)	
Clc1ccccc1CSc1nnc(/C=C/c2ccccc2)o1	inactive	
Cc1nc(NC(=O)c2ccco2)sc1-c1csc(Nc2ccc(Cl)cc2Cl)n1	inactive	
COc1ccc(-c2nc3c([nH]2)c(=O)n(C)c(=O)n3C)c(OC)c1	inactive	
O=C(c1ccccc1)c1ccc2n1CC[C@H]2C(=O)O	inactive	
CS(=O)(=O)N1CCN(c2c(Cl)cccc2[N+](=O)[O-])CC1	inactive	
CC(C)(CNC(=O)c1ccc([N+](=O)[O-])c(Cl)c1)CNC(=O)c1ccc([N+](=O)[O-])c(Cl)c1	3.16 µM (active)	
O=C(CCn1nc(-c2ccc(Cl)cc2)ccc1=O)N1CCOCC1	inactive	
CC(C)NC(=O)N1CCCC2(CCN(C(=O)c3cc(C(F)(F)F)cc(C(F)(F)F)c3)CC2)C1	inactive	
N#CCCn1c(=O)c(-c2cccs2)nc2cnc(OCc3ccccc3)nc21	inactive	
Cc1cccc2c1Oc1ccccc1[C@@H]2NC(=O)c1ccc([N+](=O)[O-])cc1		13.1% [at 11.4 µM] (inactive)
N[C@H](C(=O)O)c1ccc(C(=O)O)cc1	inactive	
O=C1[C@H]2[C@H]3[C@H](O)[C@H](O)C/C(=N/OCc4ccccc4)[C@H]3CC[C@@H]2C(=O)N1C[C@@H]1CCCO1		4.75% [at 11.4 µM] (inactive)
Cc1ccc(C(=O)Cn2nnc3c(sc4nc5c(c(-c6ccccc6)c43)CCC5)c2=O)cc1	inactive	
N=c1ccn2c(n1)O[C@@H]1[C@@H](O)[C@H](CO)O[C@H]12	inactive	
O=S(=O)(NCCCCCCc1ccccc1)c1cccc2c(Cl)cccc12	inactive	
C=CCN1CCN(c2nc3ccccc3nc2C#N)CC1	1.26 µM (active)	
CCc1cccc2c(C=C(C#N)C#N)cn(CC(=O)N3CCCCC3)c12	inactive	
Cc1ccc(/C=N/NC(=O)CSc2nc3nc(C)cc(C)n3n2)cc1	inactive	

SMILES	AC50	activity, negative = inhibition
CN(C)CCCO[C@H]1[C@H]([C@H](O)CO)O[C@H]2OC(C)(C)O[C@@H]21	inactive	
CCOc1ccc(NC(=O)N2CCC(C(N)=O)(N3CCCCC3)CC2)cc1	inactive	
Cc1ccc(CNC(=O)C2CCC(=O)N2C2CCCCC2)cc1 (stereo not given)	inactive	
Cn1c(N)nc2c(nc(OCc3ccccc3)n2[C@@H]2O[C@H](CO)[C@@H](O)[C@@H]2O)c1=O		9.24% [at 11.4 µM] (inactive)
COc1cc(C(=O)Nc2nc3ccc4nc(C)sc4c3s2)cc(OC)c1OC	inactive	
Cc1ccc(Cn2cccc(NC(=O)NCc3ccccc3)c2=O)cc1	inactive	
Nc1c2c(=O)oc(-c3ccccc3)cc2nn1-c1ccccc1	5.01 µM (active)	
CC(C)(C)c1ccc(OCC(=O)NNC(=O)CCc2ccccc2)cc1	inactive	
COc1ccc(NC(=O)CCNS(=O)(=O)c2ccc3c(c2)CCC(=O)N3)cc1	inactive	
N#Cc1nc(-c2ccc(F)cc2)oc1N1CCCC1	inactive	
CCOC(=O)C1=C(CSc2nc3ccccc3s2)NC(=O)NC1c1cccc([N+](=O)[O-])c1 (stereo not given)	inactive	
Cc1noc(C)c1COc1ccc(C(=O)NCC2CCCO2)cc1 (stereo not given)	inactive	
Cc1ccc(C)c(N/C(N)=N/c2nc(C)cc(C)n2)c1	0.794 µM (active)	
Clc1ccccc1-c1ccc2ncnc(NCCN3CCOCC3)c2c1	10 µM (active)	
CCCCN(C(=O)Nc1ccc(OCC)cc1)C1CCN(C(C)=O)CC1	inactive	
CC(C)[C@@H](OCc1ccccc1)[C@H](C)/C=N\O[C@@H](C)c1cn([C@H](CO)Cc2ccccc2)nn1		-24.2% [at 11.4 µM] (inactive) and -19.2% [at 11.4 µM] (inactive)
COc1ccc2[nH]cc(CCNc3nc(-c4ccc(N(C)C)cc4)nc4ccccc34)c2c1	7.94 µM (active)	
CC(C(=O)NCc1ccc2c(c1)OCO2)N1c2cccc3cccc(c23)S1(=O)=O (stereo not given)	10 µM (active)	
COc1ccccc1NC(=S)NCCc1ccccc1	7.08 µM (active)	
COC(=O)[C@@H](NC(=O)Nc1ccc(C(C)=O)cc1)C(C)C	inactive	
O=C(c1cccc(F)c1)N1CCC2(CCCN(Cc3nccs3)C2)CC1	inactive	
CC(=O)O[C@]1(C(C)=O)CC[C@@H]2[C@@H]3C=C(C)C4=CC(=O)CC[C@@]4(C)[C@H]3CC[C@]21C	inactive	
O=C(c1ccccc1)c1nc2ccccc2n(CCCn2c(=O)c(C(=O)c3ccccc3)nc3ccccc32)c1=O	inactive	
COc1ccc2[nH]c(C(=O)c3ccccc3)cc2c1	inactive	
CN(C)CC[C@@H](c1ccccc1)c1ccccn1	inactive	
